M1 antag – human CHRM1 antagonism; P11229; CHO-K1 hM1, Fluo-8 calcium fluorescence, ACh EC80 antagonist; inhibition, % at 3 µM; 1.3% of 360,000 active; AID 588852;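 active = percent inhibition above its own plate's cutoff, namely the mean of that plate's compound wells plus 3 SD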;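 also: peak over basal fluorescence ratio during 140 s after agonist addition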
Target sequence (P11229 whole entry, looked up): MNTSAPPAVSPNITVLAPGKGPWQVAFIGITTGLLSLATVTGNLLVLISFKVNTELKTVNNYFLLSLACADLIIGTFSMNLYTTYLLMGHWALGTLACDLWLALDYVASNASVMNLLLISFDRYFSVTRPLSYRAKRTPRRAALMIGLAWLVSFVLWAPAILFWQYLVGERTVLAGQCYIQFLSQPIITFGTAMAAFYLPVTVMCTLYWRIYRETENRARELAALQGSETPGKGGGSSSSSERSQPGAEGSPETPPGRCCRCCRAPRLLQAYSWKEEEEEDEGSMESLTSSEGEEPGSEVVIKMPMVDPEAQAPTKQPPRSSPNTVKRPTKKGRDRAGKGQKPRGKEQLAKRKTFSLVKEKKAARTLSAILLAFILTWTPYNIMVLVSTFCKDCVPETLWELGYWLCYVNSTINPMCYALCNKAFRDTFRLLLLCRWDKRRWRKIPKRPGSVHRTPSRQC
M1 PAM – potentiates human M1 receptor response to acetylcholine; CHO-K1 hM1, Fluo-8 calcium fluorescence, ACh EC20; 0% = ACh EC20, 100% = maximal ACh; 0.088% of 360,000 active; P11229; activation, % at 3 µM; in the data active = activation above about 19%, passing the limit was not always enough
CHO-K1 Ca PAM – counter-screen for M1 PAMs: effect in parental CHO-K1 cells | ATP EC20, Fluo-8 calcium fluorescence; 0% at ATP EC20, 100% at ATP max | activation, % at 3 µM | 0.02% of 360,000 active | AID 602247;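 active = activation above the run cutoff, the mean activation of all test compounds plus 3 SD, cut at about 40% in these data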;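 also: peak over basal fluorescence ratio in a 140 s read after ATP addition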
M1 ag parental – counter-screen for M1 agonists: effect in parental CHO-K1 cells; AID 602248; Fluo-8 calcium fluorescence; scaled to maximal ATP response, vehicle zero; 0.48% of 360,000 active; activation, % at 3 µM; in the data active = activation above about 15%;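 also: untransfected CHO-K1 host cells lacking M1 receptor as counterscreen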
CHO-K1 Ca antag – M1 antagonist counterscreen hit in parental CHO-K1 cells; inhibition, % at 3 µM; ATP-induced calcium, Fluo-8 fluorescence; AID 602250; 0.6% of 360,000 active;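 active = inhibition above a per-plate cutoff, the plate's mean sample inhibition plus 3 SD, cut at about 24% in these data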
CHRM1 agonist – agonists of human M1 muscarinic receptor; P11229; activation, % at 3 µM; 0.33% of 360,000 active; CHO-K1 hM1, Fluo-8 calcium fluorescence, agonist mode; 0% DMSO, 100% acetylcholine EC100;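 active = activation above the run's mean compound activation plus 3 SD, cut at about 16% in these data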;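 also: peak over basal fluorescence ratio within a 140 s kinetic read after compound addition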
Of the large screens only hits and unclear results are named; the others gave an inactive call. Hits are enriched below; roughly 2.3% of the tested compounds scored in any of these assays.

O=[N+]([O-])c1ccc(C(=S)N2CCCC2)cc1	none
COc1ccccc1N(C)S(=O)(=O)c1ccc(C(=O)Nc2cccc(S(=O)(=O)N3CCOCC3)c2)cc1	M1 antag 38
CCN(CC(=O)Nc1ccccc1C(F)(F)F)C(=O)CN1C(=O)NC2(CCCCC2)C1=O	CHO-K1 Ca antag 27
CCOc1ccccc1N(CC(=O)N1CCC(C)CC1)S(=O)(=O)c1ccc(C)cc1	M1 antag 31.8
CS(=O)(=O)N1CCCC(C(=O)Nc2ccc(F)c(F)c2)C1 (configuration not stated)	none
Cc1nn(C)c(C)c1CN(C)S(=O)(=O)c1ccc2ccccc2c1	M1 antag 24, CHO-K1 Ca antag 25
COc1ccc(C(=O)COC(=O)CCN2C(=O)C3C4CCC(C4)C3C2=O)cc1 (configuration not stated)	CHO-K1 Ca antag 24
Cn1c(N)c(C(=O)COC(=O)c2cccc(S(=O)(=O)N3CCCCC3)c2)c(=O)n(C)c1=O	CHO-K1 Ca antag 29.3
O=C(NNc1ccccc1Br)C(O)(c1cccc(C(F)(F)F)c1)c1cccc(C(F)(F)F)c1	M1 antag 36
CN(CC(=O)Nc1ccc(F)cc1)C(=O)COC(=O)c1cc(Br)c(Br)s1	none
CC(Oc1ccccc1)C(=O)Nc1ccc(S(=O)(=O)N2CCCC2)cc1 (configuration not stated)	none
Cc1ccccc1CS(=O)(=O)c1nnc([C@H](Cc2ccccc2)NC(=O)OC(C)(C)C)o1	none
COc1ccc(S(=O)(=O)N2CCOCC2)cc1NC(=O)c1ccc2c(c1)OCO2	none
Cc1ccccc1Nc1nc(N)nc(COC(=O)c2ccc(O)cc2)n1	CHRM1 agonist 19
Cc1ccc(S(=O)(=O)N2CCOCC2)cc1NC(=O)COc1ccc(C(=O)c2ccccc2)cc1	M1 antag 37, M1 ag parental 16
CCC1CCCCN1CCNC(=O)C1CCN(S(=O)(=O)c2c(C)noc2C)CC1 (configuration not stated)	M1 antag 48
CS(=O)(=O)c1ccccc1-c1nnc(NC(=O)c2cccc(N3C(=O)CCC3=O)c2)o1	none
COc1cc(OC)cc(C2=Cc3ccc(OC)cc3C(CC(C)=O)N2c2ccc(C#CC3(O)CCCCC3)cc2)c1 (configuration not stated)	none (no result: M1 antag, M1 PAM, CHRM1 agonist)
Cc1cc(S(=O)(=O)Nc2ccc(C(=O)NCCN3CCOCC3)cc2)ccc1F	none
COc1ccc(C(C(=O)OCCN(C)C)c2ccccc2)cc1 (configuration not stated)	M1 antag 78.3
CC(C)CN1C(=S)SC(C)(C)C1n1oc(=O)n(-c2ccc(Cl)cc2)c1=O (configuration not stated)	M1 antag 51
Cn1cnnc1SCC(=O)Nc1ccc(S(N)(=O)=O)cc1	none
O=C1OCCN1C(=O)[C@H]1[C@H](c2ccc(Cl)cc2)C(c2ccccc2)=NN1c1ccccc1	M1 antag 26
C=CCn1c(O)c(C=Nc2ccccc2)sc1=S	CHO-K1 Ca antag 29
Cc1ccc(C(=O)N/C(=C/c2ccco2)C(=O)OCN2C(=O)c3ccccc3C2=O)cc1	none
O=C(CN1CCCCCC1)NN(Cc1ccccc1)c1ccccc1	M1 antag 55.8
CC(C)(C)NC(=O)C1(C)CCC(=O)N1CC(F)(F)F (configuration not stated)	CHO-K1 Ca antag 24
CN1CCC(OC(c2ccccc2)c2ccccc2)CC1	M1 antag 100
CCOC(=O)C1CCCN(C(=O)Cn2nc(C)n3c(cc4c(OC)cccc43)c2=O)C1 (configuration not stated)	CHRM1 agonist 21
Clc1cccc(OCCN2CCCC2)c1	none
CC(C)(C)OC(=O)N1CCC(c2cc(=O)n3[nH]cc(C(=O)NC4CCCC4)c3n2)CC1	M1 PAM 25.6
Cc1[nH]c2ccccc2c1/C=N/NC(=O)CNC(=O)c1ccco1	none
Cc1c(C)c2ccc(OCC(=O)N[C@@H](Cc3c[nH]c4ccccc34)C(=O)O)cc2oc1=O	CHO-K1 Ca antag 29.3
COc1cccc(N(C(=O)c2cccs2)c2nc3ccccc3s2)c1	CHO-K1 Ca antag 26.3
COc1cc(C(=O)Nc2ccc(Oc3ncnc4sc(-c5ccccc5)cc34)cc2)cc(OC)c1OC	none
COc1ccc(C(=O)Nc2ccccc2Cc2ccccc2)c(OC)c1	CHO-K1 Ca PAM 52
CCSc1ncc(Cl)c(C(=O)Nc2ccc(S(=O)(=O)Nc3onc(C)c3C)cc2)n1	M1 PAM 22
O=C(CN1C(=O)COc2ccc(Cl)cc21)N1CCc2ccccc21	none
CCN(CC(=O)NCc1ccc(Cl)cc1)C(=O)c1cc2ccccc2o1	none
CCCCNC(=O)N1CCN(c2ccnc3cc(Cl)ccc23)CC1	M1 ag parental 16.2
Cc1cc(NC2CCCCC2)nc(NCc2ccccc2)n1	M1 antag 35, M1 ag parental 15
Cc1ccccc1N1C(=O)c2cccc3c(N(C)CCO)ccc(c23)C1=O	M1 ag parental 17
CC(C)(C)OC(=O)CNC(=O)c1nc[nH]c1C(=O)NCc1ccccc1	none
COc1ccc(CCNC(=O)Nc2cccc([N+](=O)[O-])c2)cc1OC	none
CCc1cccc2cc3c(N)c(C(=O)Nc4ccc(S(=O)(=O)N5CCCC5)cc4)sc3nc12	M1 ag parental 16
COc1ccc(C(=O)c2cn[nH]c2-c2cc(Cl)ccc2O)cc1	CHO-K1 Ca antag 24
COc1cccc(C2CC(c3cccs3)=NN2C(=O)CSC2=NN3CCCC(=O)N=C3S2)c1OC (configuration not stated)	CHO-K1 Ca antag 24
Cc1ccc(/C=N/N=C2/NC(=O)C(CC(=O)N3CCOCC3)S2)cc1 (configuration not stated)	none
Cc1c(OCC(=O)NCCN2CCOCC2)ccc2c1oc(=O)c1ccccc12	M1 ag parental 17
OC(CCN1CCCCC1)c1ccc(-c2ccccc2)cc1 (configuration not stated)	none
O=C(Nc1cccc(-c2nnc(-c3ccco3)o2)c1)c1ccccc1	none
CCN(CC)c1ccc(/C=C/C(=O)c2ccc(Br)cc2)cc1	M1 antag 79, M1 ag parental 111, CHO-K1 Ca antag 73, CHRM1 agonist 171
COc1ccccc1CNC(=O)Cn1cccc1C(=O)c1ccccc1C	none
CCN1C(=O)/C(=C/c2ccc(N3CCCC3)cc2)NC1=S	M1 antag 56, M1 ag parental 57, CHO-K1 Ca antag 49, CHRM1 agonist 57
CC1(C(=O)NCc2ccncc2)Cc2c(-c3cccc(C(F)(F)F)c3)ccnc2O1 (configuration not stated)	none
COc1ccc(-n2nnnc2C(c2cccc3ccccc23)N2CCN(C/C=C/c3ccccc3)CC2)cc1 (configuration not stated)	none
Cc1c(C(=O)NCc2ccc(Cl)c(Cl)c2)sc(=O)n1Cc1ccc(S(=O)(=O)N(C)C)cc1	none
Cc1cc(NC(=O)CS(=O)(=O)c2cn(Cc3cccc(Br)c3)c3ccccc23)no1	CHRM1 agonist 30
CCOc1ccc2nc(NS(=O)(=O)c3ccc4c(c3)n(C)c(=O)n4C)sc2c1	CHO-K1 Ca antag 25.9
